From PubChem
A selection: hits, their analogues and other compounds. The true share with any hit is near 1.5%.
sEH inh: soluble epoxide hydrolase inhibitors, primary screen, biochemical, human sEH; recombinant human sEH enzymatic activity assay; inhibition, % at 2 µM; 0.34% of 91,000 active; AID 707, 2007; in the data active = inhibition above about 80%
Target sequence (P34913 whole entry, looked up): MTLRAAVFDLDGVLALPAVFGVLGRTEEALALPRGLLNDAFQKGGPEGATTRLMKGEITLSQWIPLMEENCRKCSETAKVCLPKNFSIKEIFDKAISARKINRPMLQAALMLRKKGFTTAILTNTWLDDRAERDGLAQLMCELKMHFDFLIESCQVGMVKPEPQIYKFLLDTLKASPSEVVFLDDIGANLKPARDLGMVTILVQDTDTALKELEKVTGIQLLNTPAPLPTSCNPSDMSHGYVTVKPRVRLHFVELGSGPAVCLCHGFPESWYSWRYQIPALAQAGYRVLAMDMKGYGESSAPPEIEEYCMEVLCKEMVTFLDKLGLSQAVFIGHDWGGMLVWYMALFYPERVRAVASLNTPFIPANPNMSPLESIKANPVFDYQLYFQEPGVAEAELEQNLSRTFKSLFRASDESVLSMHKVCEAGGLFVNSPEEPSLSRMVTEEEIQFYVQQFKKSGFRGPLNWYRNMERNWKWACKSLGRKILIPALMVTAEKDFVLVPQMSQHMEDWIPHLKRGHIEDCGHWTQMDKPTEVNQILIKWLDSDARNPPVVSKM
BAP1 block: inhibitors of BAP1 deubiquitinase, primary screen, biochemical, Ub-AMC fluorescence, kinetic | Ubiquitin carboxyl-terminal hydrolase BAP1 (Homo sapiens), Q92560 | calls only at 20 µM | 0.48% of 72,000 active | recombinant BAP1, Ub-AMC hydrolysis fluorescence kinetic; active compounds read low;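 active = activity remaining at or below 50% of control, provided the compound also passes the data quality filters; inactive = the rest, including low values that fail the filters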;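 note: 100% = DMSO wells rate and 0% = substrate alone blank rate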
PLAP act: PLAP enzyme activators, biochemical, luminescence, HTS; 1.2% of 96,000 active; purified PLAP enzyme, luminescent substrate read-out; active compounds read high; Alkaline phosphatase, placental type (Homo sapiens), P05187; AID 696, 2007; activation fold at 20 µM; in the data active = activation fold above about 2
sEH activator: soluble epoxide hydrolase activators, primary screen, biochemical, human sEH. activation, % at 2 µM. 0.04% of 91,000 active. Bifunctional epoxide hydrolase 2 (Homo sapiens), P34913. purified human sEH enzymatic activity, activator screen; in the data active = activation above about 37%
Starred values were filed as active, the others as inactive; i = inactive; x = no result shown; + = active, no number.

SMILES | sEH inh | BAP1 block | PLAP act | sEH activator
NC(=O)c1c(NC(=O)c2ccccc2Br)sc2c1CCCC2 | x | i | x | x
N#Cc1cc2c(nc1SCc1nc3ccccc3[nH]1)CCC2 | x | i | 2.1* | x
Fc1cccc(CSc2nc3ccncc3[nH]2)c1 | x | i | x | x
CCNC(=S)NNC(=O)c1ccccc1OC(F)F | -7 | x | 2.9* | 9
COc1cccc(N2C(=O)c3ccc(C(=O)Nc4cccnc4)cc3C2=O)c1 | x | i | x | x
Cc1cc2nc(C)n(CCCNC(=O)Nc3ccc(F)cc3)c2cc1C | 8 | x | 2.3* | -5
CO/N=C/CC(=O)Nc1ccc(F)cc1F | 2 | x | 0.9 | -5
O=C(Nc1ncccc1O)c1cccc(S(=O)(=O)N2CCc3ccccc32)c1 | 8 | i | 2.5* | -7
Cc1cc(NC(=O)CSc2nc3ccc(Cl)cc3[nH]2)no1 | -20 | x | 2.7* | 17
Cc1cccn2cc(CNS(=O)(=O)c3cccc(F)c3)nc12 | -11 | x | 2.3* | 9
COc1ccc(CNC(=O)CSc2nc3ccccc3o2)cc1 | x | i | x | x
CCCCn1c(CN2CCN(c3cccc(Cl)c3)CC2)nc2c1c(=O)n(C)c(=O)n2C | -3 | i | 2.1* | 6
CCOC(=O)c1ccc(N2C(=O)c3n[nH]c(C)c3C2c2ccccn2)cc1 (stereo unspecified) | -8 | i | 2.5* | 10
COc1cc(C(=O)N2CCN(C(=O)CCC3CCCC3)CC2)cc(OC)c1OC | x | i | x | x
O=C(CCc1ccccc1)NNC(=S)NC(=O)c1ccccc1 | 15 | x | 1.2 | -15
O=C(Nc1ccc2c(c1)nc1n2CCN(Cc2ccccc2)C1)NC1CCCCC1 | 91* | x | 1 | -91
Cc1[nH]n(-c2ccccc2)c(=O)c1/C=N/O | -6 | x | 1.1 | 6
CC(NC(=O)CN(C1CCCCC1)S(C)(=O)=O)c1ccccc1 (stereo unspecified) | 3 | x | x | -3
Cc1ccc(C(=O)NC(=S)NNC(=O)c2ccccc2[N+](=O)[O-])cc1 | 6 | x | x | -1
CC(C)N1CC(O)=C(c2nc3ccccc3[nH]2)C1=N | -9 | i | 2.5* | 14
Cc1cccc(N(CC(=O)NC2CCCC2)C(=O)CCCC(=O)Nc2ccccn2)c1 | -8 | i | 2* | 10
CC(=O)c1ccc(-n2c(-c3cc(-c4ccco4)[nH]n3)n[nH]c2=S)cc1 | 6 | x | 2.6* | -3
COc1ccc(C2C(C(C)=O)=C(O)C(=O)N2Cc2ccccc2)cc1OC (stereo unspecified) | x | i | x | x
CCOC(=O)c1cccc(NC(=O)COc2ccc(Cl)cc2)c1 | x | i | x | x
CCOc1cc(S(=O)(=O)NCc2ccccn2)c(C)cc1C | -13 | i | 2.2* | 13
SMILES | sEH inh | BAP1 block | PLAP act | sEH activator
Cc1ccc(C2=NNC(C(O)C(O)C(O)CO)S2)cc1 (stereo unspecified) | 6 | x | 2.4* | -4
O=C(CSc1nc2ncccc2[nH]1)NCc1ccccc1 | -6 | i | 2.4* | 6
COCCCNC(=S)NNC(=S)Nc1ccc(F)cc1F | 10 | x | 2.7* | -9
CCC(=O)N1CCc2cc(S(=O)(=O)NC(CC(C)C)C(=O)N3CCc4ccccc43)ccc21 (stereo unspecified) | x | i | 1 | x
NC(=O)c1cc2c(ccc3ccccc32)oc1=Nc1ccc(Br)cc1 | x | i | x | x
CC1(C)CC(=O)C2=C(C1)NCN(Cc1ccccc1)C2 | -43 | i | 1 | 46*
Cc1cccc2c1-c1sc(C(=O)Nc3nccs3)cc1CO2 | -52 | x | 1.1 | 53*
Cc1cc(C(=O)CSc2nc3ccc(Cl)cc3[nH]2)c(C)n1C | x | i | 2.1* | x
O=C(c1cc2nc(-c3ccccc3)cc(-c3ccccc3)n2n1)N1CCCCCC1 | x | i | x | x
Nc1c(C(=O)NCc2ccc(F)cc2)c2nc3ccccc3nc2n1CCCN1CCOCC1 | -9 | x | 2* | 6
COc1cccc(Oc2cn[nH]c2-c2ccc(O)cc2O)c1 | -13 | i | 2* | 12
Cc1cc(C(=O)CSc2n[nH]c(N)n2)c(C)n1-c1cc(F)ccc1F | -8 | x | 2.4* | 5
CCC(Sc1nc2ccccc2[nH]1)C(=O)Nc1cc(C)on1 (stereo unspecified) | x | x | 2.1* | x
CC(=O)c1c(C)[nH]c(C(=O)NCc2ccccc2Cl)c1C | 85* | i | x | -85
Cc1n[nH]c(=S)n1/N=C/c1ccc(-c2ccccc2[N+](=O)[O-])o1 | -9 | x | 2* | 11
O=C(O)C1=CC(=C(c2ccc(O)c(C(=O)O)c2)c2ccc(O)c(C(=O)O)c2)C=CC1=O | x | + | x | x
Cc1cc2nc(-c3ccc(SCC(=O)N4CCN(C(=O)c5ccco5)CC4)nc3)[nH]c2cc1C | 81* | x | 1.6 | -81
Cc1ccc(N2C(=O)c3n[nH]c(C)c3C2c2cccnc2)cc1 (stereo unspecified) | -5 | i | 2.1* | 6
CCOc1cc(C(c2c(C)[nH][nH]c2=O)c2c(C)[nH][nH]c2=O)ccc1OS(=O)(=O)c1ccccc1 | 9 | x | 2.6* | -8
O=C(c1ccccc1)c1cn[nH]c1-c1ccccc1O | -6 | x | 2.2* | 3
COc1ccc(C(=O)N2CC(C)OC(C)C2)cc1[N+](=O)[O-] (stereo unspecified) | x | i | x | x
C/C(=N\NC(=O)c1c[nH]c2ccccc12)c1ccco1 | -7 | x | 2.3* | 3
COc1cccc(Oc2cn[nH]c2-c2ccc(OC)cc2O)c1 | 9 | i | 2.2* | -6
Cc1ccc2nc(-c3ccc(NC(=O)c4cc5ccccc5o4)cc3)sc2c1 | x | i | x | x
CCOc1cc(S(=O)(=O)NCc2ccccn2)ccc1Cl | -2 | x | x | 6
SMILES | sEH inh | BAP1 block | PLAP act | sEH activator
C=Cc1c(C)c2cc3[nH]c(cc4nc(cc5nc(cc1[nH]2)C(C)=C5CCC(=O)O)C(CCC(=O)O)=C4C)c(C)c3C=C | x | + | x | x
Cc1cc2nc(-c3ccc(SCC(=O)N4CCOCC4)nc3)[nH]c2cc1C | 61 | x | 0.8 | -62
Cc1ccc(SCCC(=O)NCCSCc2ccccc2C)cc1 | 83* | x | 1 | -83
Cc1cc(Cl)c(S(=O)(=O)N2CCSCC2)cc1OCC(=O)NC1CCCCC1 | -4 | x | 1.1 | 6
CC(=O)c1ccc(-n2nnnc2SCC(=O)NNC(=O)c2ccco2)cc1 | 2 | x | 2.2* | 1
O=C(O)c1cccc(N2C(=O)c3cccc4c([N+](=O)[O-])ccc(c34)C2=O)c1 | x | i | x | x
CCCc1ccc(Oc2c(-c3ccc(OCC)cc3O)n[nH]c2C)cc1 | x | i | x | x
COc1ccc(C/C(O)=C(\C#N)c2nc3ccccc3[nH]2)cc1OC | -4 | i | 2.7* | 5
Cc1[nH][nH]c(=O)c1C(c1ccc(-c2ccc(Cl)c(Cl)c2)o1)c1c(C)[nH][nH]c1=O | -4 | x | 2.9* | 2
C#CC(O)(c1ccc(OC)c(OC)c1)c1ccc(OC)cc1OC (stereo unspecified) | x | i | x | x
